Screening results deposited in PubChem BioAssay by The Scripps Research Institute Molecular Screening Center.
CHRM1 agonist: human M1 muscarinic receptor agonists, primary screen, Fluo-8 calcium fluorescence, CHO-K1 cells, HTS; Muscarinic acetylcholine receptor M1 (Homo sapiens), P11229; CHO-K1 hM1, agonist mode; 0% DMSO, 100% acetylcholine EC100; activation, % at 3 µM; actives 0.33% (n = 360,000);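 active means activation above the run's mean compound activation plus 3 SD, cut at about 16% in these data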;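 further: peak over basal fluorescence ratio within a 140 s kinetic read after compound addition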
Target sequence (P11229 whole entry, looked up): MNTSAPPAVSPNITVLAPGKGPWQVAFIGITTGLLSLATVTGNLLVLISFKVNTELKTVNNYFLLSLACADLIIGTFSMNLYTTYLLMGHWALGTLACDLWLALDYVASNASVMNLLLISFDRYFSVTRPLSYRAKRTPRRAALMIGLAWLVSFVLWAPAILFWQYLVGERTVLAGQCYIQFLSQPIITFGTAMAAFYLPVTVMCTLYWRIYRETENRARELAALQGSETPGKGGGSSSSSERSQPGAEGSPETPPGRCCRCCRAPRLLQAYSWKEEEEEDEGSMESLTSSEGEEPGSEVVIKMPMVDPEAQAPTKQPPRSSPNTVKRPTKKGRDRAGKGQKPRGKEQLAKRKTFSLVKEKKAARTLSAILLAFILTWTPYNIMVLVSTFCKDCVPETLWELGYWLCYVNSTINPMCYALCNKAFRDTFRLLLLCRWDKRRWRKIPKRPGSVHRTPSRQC
CHO-K1 Ca ag: counter-screen for M1 agonists: effect in parental CHO-K1 cells | activation, % at 3 µM | Fluo-8 calcium fluorescence; scaled to maximal ATP response, vehicle zero | actives 0.48% (n = 360,000) | AID 602248, 2012; in the data active means activation above about 15%;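 further: untransfected CHO-K1 host cells lacking M1 receptor as counterscreen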
M1 PAM parental: nonselective calcium activators in parental CHO-K1 cells, primary screen, counter-screen for M1 PAM project, cell-based, Fluo-8 calcium fluorescence, full deck, 1536-well | actives 0.02% (n = 360,000) | activation, % at 3 µM | ATP EC20; 0% at ATP EC20, 100% at ATP max;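 active means activation above the run cutoff, the mean activation of all test compounds plus 3 SD, cut at about 40% in these data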;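 further: peak over basal fluorescence ratio in a 140 s read after ATP addition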
CHO-K1 Ca antag: counter-screen for M1 antagonists: effect in parental CHO-K1 cells; inhibition, % at 3 µM; actives 0.6% (n = 360,000); ATP-induced calcium, Fluo-8 fluorescence; AID 602250;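 active means inhibition above a per-plate cutoff, the plate's mean sample inhibition plus 3 SD, cut at about 24% in these data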;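 further: 0% = DMSO plus EC80 ATP and 100% = DMSO alone without ATP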
CHRM1 PAM: human M1 muscarinic receptor positive allosteric modulators, primary screen, CHO-K1 cells, Fluo-8 calcium fluorescence, 1536-well; Muscarinic acetylcholine receptor M1 (Homo sapiens), P11229; CHO-K1 hM1, ACh EC20; 0% = ACh EC20, 100% = maximal ACh; activation, % at 3 µM; actives 0.088% (n = 360,000); AID 588819, 2011; in the data active means activation above about 19%, passing the limit was not always enough
M1 antag: human M1 muscarinic receptor antagonists, primary screen, CHO-K1 cells, Fluo-8 calcium fluorescence, 1536-well | Muscarinic acetylcholine receptor M1 (Homo sapiens), P11229 | CHO-K1 hM1, ACh EC80 antagonist | inhibition, % at 3 µM | actives 1.3% (n = 360,000) | AID 588852, 2011;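 active means percent inhibition above its own plate's cutoff, namely the mean of that plate's compound wells plus 3 SD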;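 further: peak over basal fluorescence ratio during 140 s after agonist addition; 0% = ACh EC80 plus DMSO and 100% = DMSO alone without agonist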
An asterisk follows results filed as active; . = not tested or not shown. Most compounds without a hit are left out; they make up all but 2.4% or so of the library.

SMILES | CHRM1 agonist | CHO-K1 Ca ag | M1 PAM parental | CHO-K1 Ca antag | CHRM1 PAM | M1 antag
COc1c[nH]n(-c2ccccc2)c(=O)c1=O | -1 | 0 | 3 | -10 | 6 | -11
CC(C)CN(C(=O)C1CSC2(C)CCC(=O)N12)c1c(N)n(Cc2ccccc2)c(=O)[nH]c1=O (stereo not given) | -4 | 2 | 20 | -17 | 13 | -15
COc1cccc(CC2(CO)CCN(Cc3ccc4cccc(F)c4n3)CC2)c1 | -7 | 3 | 26 | -10 | -2 | 5
COc1cc(CN2CCc3ccc(NC(=O)CCc4ccccc4OC)cc3C2)ccc1O | -6 | 3 | 12 | 2 | 6 | -19
O=C(Nc1ccc(Cl)c(Cl)c1)c1cccc(S(=O)(=O)NCc2cccnc2)c1 | 1 | 20* | 3 | 28* | -6 | 22
Cc1cccc(C)c1NC(=O)C1c2ccccc2OCC(=O)N1Cc1ccco1 (stereo not given) | . | 0 | 5 | -9 | . | .
Cc1ccc(C)c(OCCC(=O)Nc2ccc(S(=O)(=O)N3CCCC3)cc2)c1 | -5 | 3 | 3 | -16 | -4 | 8
COC(=O)c1cccc(NC(=S)Nc2cc(Cl)ccc2OC)c1 | -3 | 1 | 12 | 1 | 6 | -8
CN1CC(=O)N2C(c3ccc(Cl)cc3)c3[nH]c4ccccc4c3C[C@H]2C1=O (stereo not given in full) | -3 | 24* | 19 | 9 | 0 | 0
O=C(c1ccc(CSc2nc3ccncc3[nH]2)cc1)N1CCCCCC1 | -5 | 4 | 17 | -15 | 1 | -1
O=C(/C=C/c1ccc(F)cc1)NC(=S)NNC(=O)[C@H]1C[C@@H]1c1ccccc1 | 49* | 40* | 1 | -2 | -16 | 18
O=C(N/N=C/c1ccccc1)c1ccc(N2CCOCC2)c([N+](=O)[O-])c1 | -5 | 1 | 15 | -4 | 1 | 3
Cc1cccc(NS(=O)(=O)c2cc3c4c(c2)CC(=O)N4CCC3)c1C | 2 | 3 | 13 | -9 | 11 | -8
CCOC(=O)c1cnc2c(cnn2C)c1NCCCN(C)C | 0 | 0 | -7 | 33* | 8 | -8
CC1CCCN(S(=O)(=O)c2ccc(C(=O)Nc3nnc(-c4ccccn4)o3)cc2)C1 (stereo not given) | -4 | 0 | -9 | 18 | 0 | 0
C=CCn1c(SCC(=O)Nc2ccc(F)cc2)nc2ccccc2c1=O | -8 | 0 | 13 | -5 | 5 | -10
CC(CCc1ccccc1)NC(=O)c1cccs1 (stereo not given) | 11 | 0 | -18 | 29* | 23 | -38
Cc1cc(C)c(C)c(S(=O)(=O)N(C)C2CCN(C)CC2)c1C | -10 | 1 | 0 | -5 | 8 | -17
Cc1ccc(-n2nc3c(c2NC(=O)c2ccc4c(c2)OCO4)CS(=O)(=O)C3)cc1C | -4 | 1 | 7 | -5 | 8 | -10
CCCCN1C2CCCC1CC(NC(=O)C1CCCCC1)C2 (stereo not given) | -4 | 1 | 21 | -12 | -19 | 43*
CC(C)N(CCn1c(SCC(=O)N2CC(=O)Nc3ccccc32)nc2ccccc2c1=O)C(C)C | -6 | 0 | 3 | -20 | -23 | 61*
CC1CCC(NC(=O)COc2ccc(C(=O)c3ccccc3)cc2)CC1 (stereo not given) | -2 | 2 | -1 | 4 | 10 | -17
COc1cc(/C=C2\SC(=S)N(NC(=O)c3cccnc3)C2=O)ccc1O | 2 | 4 | -6 | 20 | -7 | 27*
Cc1c(C(=O)N2CCN(c3ccccc3)CC2)oc2c1C(=O)CC(C)(C)C2 | 0 | 7 | -24 | 12 | -15 | 30*
CC(C)(C)c1ccc(C(=O)N2CCC(=O)N([C@H](COCc3ccccc3)Cc3ccccc3)CC2)cc1 | . | 5 | -6 | 6 | . | .
SMILES | CHRM1 agonist | CHO-K1 Ca ag | M1 PAM parental | CHO-K1 Ca antag | CHRM1 PAM | M1 antag
COc1ccc(Cl)cc1-c1cc(C(=O)NCc2ccc(C(F)(F)F)cc2)[nH]n1 | -3 | 0 | -6 | 2 | -11 | 19
CC1=CC(C)C2(CO)COC(c3ccc(O)cc3)C1C2C (stereo not given) | 5 | 2 | -3 | 8 | 3 | 6
Fc1ccc(Cn2cc(C(=S)N3CCOCC3)c3ccccc32)cc1 | 8 | 23* | 2 | 9 | 8 | -3
Cc1ccccc1N(C(=O)c1snc(C(N)=O)c1N)C(C(=O)NCc1ccccc1)c1ccc(O)cc1 (stereo not given) | 2 | 8 | -9 | 8 | -1 | 10
CN(c1ccccc1C(=O)Nc1ccccc1C(=O)NCc1ccco1)S(C)(=O)=O | 1 | 0 | -8 | 35* | 12 | -3
Cc1ccc(NC(=O)c2sccc2C)nc1 | -3 | 3 | 25 | -12 | 11 | -12
Cc1ccc(S(=O)(=O)N2CCC(C(=O)Nc3cc(C(F)(F)F)ccc3N3CCOCC3)CC2)cc1C | -5 | 0 | -14 | 4 | 2 | -4
COC(=O)[C@@H]1CCCN1C(=O)c1ccc(OC2CCN(Cc3ccccn3)CC2)cc1 | -4 | 0 | -10 | -13 | 28* | -22
CCOC(=O)C1(C)CCCCCN1C(=O)c1ccc(OC)cc1 (stereo not given) | -3 | 0 | -14 | 25* | -4 | 10
Cn1c(=O)c2[nH]c(CCCCCCCCc3nc4ccccc4[nH]3)nc2n(C)c1=O | 0 | 12 | -11 | -3 | -23 | 37*
COc1ccccc1C(C(C(=O)c1ccccc1)N1CCOCC1)N1CCOCC1 (stereo not given) | -4 | 0 | -11 | 0 | 2 | -2
O=c1c(O)c(-c2cccs2)oc2ccccc12 | 16* | 10 | -7 | 19 | -7 | 21
CCc1nc2ccc(C(=O)NCCNC(C)=O)cn2c1N(CCC(C)C)CCN(C)C | -4 | 0 | -10 | 11 | -1 | -3
O=C(/C=C/c1ccccc1)CC(=O)c1ccccc1O | -3 | -1 | 13 | -11 | -3 | 7
c1ccc(Oc2cccc(OCCCn3cncn3)c2)cc1 | 6 | 0 | 6 | 8 | 21* | -26
O=C(O)/C(=C/c1ccc(Cl)c([N+](=O)[O-])c1)c1ccc(S(=O)(=O)N2CCCCC2)s1 | -1 | 0 | -3 | -1 | 0 | -3
Cn1c(N2CCN(C(c3ccccc3)c3ccccc3)CC2)nc2ccccc21 | -7 | 1 | -18 | 25* | -20 | 32*
COc1cccc(CC2(CO)CCCN(C/C=C/c3ccccc3OC)C2)c1 (stereo not given) | -12 | 5 | 3 | 0 | -20 | 3
COc1ccc(C(=O)Nc2ccccc2)cc1NC(=O)c1ccc([N+](=O)[O-])cc1 | -8 | 0 | 6 | -2 | 3 | 0
